Most compounds without a hit are left out; they make up all but 2.6% or so of the library.
PABP polyA inh: blocks human PABP binding to poly(A) RNA | actives 1% (n = 290,000) | calls only at 35 µM | AID 2014 | fluorescence polarization | P11940;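 also: calls also rest on retests at 20 µM and on dose response follow-up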
PABP1 MLLE inh: inhibitors of microRNA-mediated deadenylation, human PABP1 MLLE binding | inhibition, % at 20 µM | GST-MLLE / FITC-PAM2 fluorescence polarization | actives 0.36% (n = 360,000) | P11940; in the data active = inhibition above about 35%, passing the limit was not always enough
APOBEC3G inh: APOBEC3G (human) deaminase inhibition; actives 0.28% (n = 330,000); Q9HC16; AID 493012; recombinant A3G, ssDNA deamination FAM/TAMRA fluorescence; inhibition, % at 20 µM;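 active = inhibition of at least 40% at 20 µM, with no more than 30% in the related APOBEC3A deaminase screen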
APOBEC3A inh: human APOBEC3A DNA deaminase inhibition. AID 493011. inhibition, % at 20 µM. recombinant A3A, FAM/TAMRA ssDNA deamination fluorescence. actives 0.41% (n = 330,000);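 active = at least 40% inhibition at 20 µM here, with at most 30% in a related deaminase screen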
Target sequence (P31941 whole entry, looked up): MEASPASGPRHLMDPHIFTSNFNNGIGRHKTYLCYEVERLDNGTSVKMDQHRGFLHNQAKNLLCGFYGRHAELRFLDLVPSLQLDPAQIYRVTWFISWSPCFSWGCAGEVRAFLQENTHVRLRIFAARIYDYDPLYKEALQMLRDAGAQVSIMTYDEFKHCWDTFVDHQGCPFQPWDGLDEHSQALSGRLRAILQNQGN
PHOSPHO1 inh: blocks human PHOSPHO1 phosphatase activity; Q8TCT1; recombinant PHOSPHO1, absorbance phosphatase assay; inhibition, % at 13.3 µM; actives 1.1% (n = 290,000); AID 1565; in the data active = inhibition above about 60%
Target sequence (Q8TCT1 whole entry, looked up): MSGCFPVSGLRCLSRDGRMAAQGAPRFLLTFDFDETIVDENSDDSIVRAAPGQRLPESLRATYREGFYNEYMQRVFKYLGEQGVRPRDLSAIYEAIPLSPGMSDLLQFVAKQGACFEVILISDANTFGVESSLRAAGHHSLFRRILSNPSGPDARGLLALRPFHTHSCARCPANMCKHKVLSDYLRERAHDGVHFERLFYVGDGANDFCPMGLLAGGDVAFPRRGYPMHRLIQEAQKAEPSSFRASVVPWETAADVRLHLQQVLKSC
eIF4H FP inh: inhibitors of RNA binding by human eIF4H | eIF4H fluorescence polarization binding assay | inhibition, % at 35 µM | actives 0.94% (n = 290,000);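 also: calls also rest on retests at 20 µM and on dose response follow-up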
A3A conf: APOBEC3A (human) deaminase inhibition, confirmed; inhibition, % at 20 µM; AID 493151; shares compounds with APOBEC3A inh; recombinant A3A, ssDNA deaminase UDG fluorescence assay; actives 63% (n = 1,400);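 active = inhibition reaching a set limit, 80% of the first screen's cutoff, at 20 µM in any replicate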
UDG A3A counter: inhibits UDG, flagging false APOBEC3A inhibitors. inhibition, % at 20 µM. 1,000 tested, under 10 active. AID 504714. UDG counterscreen, FAM/TAMRA uracil oligo fluorescence. shares compounds with APOBEC3A inh
Large screens that a line does not name were inactive (follow-up assays come after a bar, where shown). Unless noted, no rule for the calls is given here.

O=[N+]([O-])c1ccc(S(=O)(=O)NCC(c2ccco2)N2CCc3ccccc3C2)cc1 (stereo not given)	APOBEC3A inh 77 (no result: PABP polyA inh, PHOSPHO1 inh, eIF4H FP inh) | A3A conf inactive | UDG A3A counter inactive
COc1ccc(C(C(=O)NCCC(C)C)N(CCO)C(=O)c2snc(C(N)=O)c2N)cc1 (stereo not given)	APOBEC3A inh 77 | A3A conf inactive
Cc1cccc(Nc2nn3c(=O)c4ccccc4nc3s2)c1	APOBEC3A inh 46.4 | A3A conf 22.4 | UDG A3A counter inactive
O=C1C=C(O)c2c(O)cc(O)c(O)c2C1=O	APOBEC3A inh 83 (no result: PABP polyA inh, PHOSPHO1 inh, eIF4H FP inh) | A3A conf 76
CCOc1ccc(C(=O)NCC(=O)OCc2nnc(-c3ccccc3)o2)cc1OCC	none (no result: PABP polyA inh, PHOSPHO1 inh, eIF4H FP inh)
O=C(CSc1nnnn1-c1ccccc1)N1CCc2ccccc21	APOBEC3A inh 41 | A3A conf 62 | UDG A3A counter inactive
C[N+](C)(C)CCCN(Cc1ccc2c(c1)OCO2)C(=O)NC1CCCCC1	APOBEC3A inh 56 | A3A conf 72 | UDG A3A counter inactive
N=C(N)Cc1ccccc1Sc1ccccc1	APOBEC3A inh 42.0 | A3A conf inactive
CC1(C(=O)NS(=O)(=O)c2cccc(OC(F)F)c2)CCN1C(=O)c1ccco1 (stereo not given)	none (no result: PABP polyA inh, APOBEC3G inh, APOBEC3A inh, PHOSPHO1 inh, eIF4H FP inh)
OCCN1CCN(c2ncnc3nc[nH]c23)CC1	APOBEC3A inh 51.3 | A3A conf inactive | UDG A3A counter inactive
CCC(C)NC(=S)Nc1ccc(C(=O)OC)cc1 (stereo not given)	none
COc1ccc(S(=O)(=O)/N=C2/NC(=O)/C(=C\c3cc(OC)c(OC)cc3[N+](=O)[O-])S2)cc1	none
CS(=O)(=O)c1ccc(Cl)c(NC(=O)CCCc2nc3ccccc3c(=O)[nH]2)c1	APOBEC3A inh 40.8 (no result: PABP polyA inh, PHOSPHO1 inh, eIF4H FP inh) | A3A conf inactive
COc1cc(C(=O)N2CCNCC2)cc(OC)c1OC	none
CC(C)(C)c1ccc(NC(=O)c2ccc3c(c2)S(=O)(=O)c2ccccc2C3=O)cc1	APOBEC3A inh 43.8 (no result: PABP polyA inh, PHOSPHO1 inh, eIF4H FP inh) | A3A conf inactive | UDG A3A counter inactive
CCCNC(=S)NC1CCCC1	none
CC(NS(=O)(=O)c1cccc(Cl)c1F)[C@H](O)c1ccccc1 (stereo not given in full)	none (no result: PABP polyA inh, APOBEC3G inh, APOBEC3A inh, PHOSPHO1 inh, eIF4H FP inh)
CCOc1ccc(NC(=S)NCCCN2CCN(c3ccc(OC)cc3)CC2)cc1	none
O=C1NC(=S)SC1=C1CCCC1	APOBEC3A inh 62.4, PHOSPHO1 inh 71.3 | A3A conf 58.1 | UDG A3A counter inactive
CNC[C@@H]1OCc2ccccc2-c2ccccc2C(=O)N([C@H](C)CO)C[C@@H]1C	none (no result: PABP polyA inh, APOBEC3G inh, APOBEC3A inh, PHOSPHO1 inh, eIF4H FP inh)
CCn1c(C)[n+](CCOCC[n+]2c(C)n(CC)c3cc(Cl)c(Cl)cc32)c2cc(Cl)c(Cl)cc21	APOBEC3A inh 78, PHOSPHO1 inh 83 | A3A conf 88 | UDG A3A counter inactive
CC1CCc2ccccc2N1CC(=O)Nc1cccc(S(=O)(=O)N2CCCC2)c1 (stereo not given)	none (no result: PABP polyA inh, PHOSPHO1 inh, eIF4H FP inh)
Cn1cc(/C=N/NC(=O)c2cc3cc(Br)ccc3o2)c2ccccc21	APOBEC3A inh 52 | A3A conf 58 | UDG A3A counter inactive
Cc1ccc(C)c(NC(=O)Cn2cc(C(=O)C3CC3)c3ccccc32)c1	APOBEC3A inh 71 | A3A conf 62 | UDG A3A counter inactive
O=C(CN1C(=O)c2cccnc2Oc2ccc(Cl)cc21)Nc1ccccc1F	none
CCOCCCNC(=O)CCc1nnc2n(CCC(C)C)c(=O)c3ccccc3n12	none
CCCc1n(CC)c2ccccc2[n+]1CC(O)COC1CCCCC1 (stereo not given)	APOBEC3A inh 89 | A3A conf 75 | UDG A3A counter inactive
COc1ccc(C(=O)NNC(=S)NC(=O)c2cc(-c3ccccc3)nc3ccccc23)cc1	none

Compound activity from PubChem BioAssay.
